Measurements taken from PubChem BioAssay (NCI).
Several values for one entry are separate records, joined by “and”; a condition that tells them apart may be missing. Identical values can stand only once. This is part of a sample that, as a whole, favours compounds with a hit. Of some 79,000 tested, about 15% had one in any assay. The source holds several records for some structures; these can differ, active in one and inactive in another. Activity calls are given as the source filed them. No stated cut-off is given here; in the data, active means growth inhibition above about 70%; inactive means the rest.

Experiments:
[1] = NCI Yeast Anticancer Drug Screen. Data for the rad50 strain (AID 155);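 further: 0% = growth of vehicle-only cultures of the same strain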; settings: S. cerevisiae rad50 strain growth inhibition, stronger effect = higher value
Procedure, shortened: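 Relative growth inhibition (compound vs vehicle) was measured in yeast with a defined repair-gene alteration.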

[2] = NCI Yeast Anticancer Drug Screen. Data for the mec2-1 strain (AID 157); settings: S. cerevisiae mec2-1 strain, stronger effect = higher value
Procedure, shortened: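 Each compound was tested on mec2-1 yeast, a strain altered in DNA damage repair or cell cycle control. Growth inhibition is reported relative to vehicle.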

[3] = NCI Yeast Anticancer Drug Screen. Data for the sgs1 mgt1 strain (AID 161);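 further: 0% = growth of cultures given vehicle only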; settings: S. cerevisiae sgs1 mgt1 strain, stronger effect = higher value
Procedure, shortened: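 Test agents were incubated with a DNA-repair-mutant yeast strain. Growth was then read and compared against vehicle-treated controls.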

[4] = NCI Yeast Anticancer Drug Screen. Data for the cln2 rad14 strain (AID 165);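 further: 0% = growth equal to vehicle treated cultures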; settings: S. cerevisiae cln2 rad14 strain, stronger effect = higher value
Procedure, shortened: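 Test compounds were added to cln2 rad14 yeast cultures; inhibition of growth was then determined by comparison with vehicle treatment.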

[5] = NCI Yeast Anticancer Drug Screen. Data for the bub3 strain (AID 167); settings: S. cerevisiae bub3 mutant strain, stronger effect = higher value
Procedure, shortened: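 Screening used yeast with an engineered genetic alteration affecting cell cycle control. Compound-exposed cultures were compared with vehicle cultures, and reduced growth was taken as inhibition.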

[6] = NCI Yeast Anticancer Drug Screen. Data for the mlh1 rad18 strain (AID 175); settings: S. cerevisiae mlh1 rad18 strain growth inhibition, stronger effect = higher value
Procedure, shortened: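 Inhibition values reflect reduced growth of mutant yeast versus vehicle-treated controls following compound exposure; the mutations affect DNA damage repair.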

[7] = at 5.0 µM (retest, dose inferred, filed as 0.5)
[8] = at 50.0 µM (retest, dose inferred, filed as 5.0)

Measured: growth inhibition

CCCCCCCCCCCCCCCCCC(=O)OC(Cc1ccccc1)C(=O)O (stereo not given)
inactive: [1]; [7] 1% | [1]; [8] -2% | [1]; at 50.0 µM 33.9% | [2]; [7] 1% | [2]; [8] 2% | [2]; at 50.0 µM 18% | [3]; [7] 1% | [3]; [8] -15% | [3]; at 50.0 µM 15.7% | [4]; [7] 2% | [4]; [8] -9% | [4]; at 50.0 µM 26.2% | [5]; [7] 1% | [5]; [8] 2% | [5]; at 50.0 µM 35.7% | [6]; [7] 0% | [6]; [8] -1% | [6]; at 50.0 µM 32.9%

O=C1/C(=C/c2ccc(Cl)cc2)Sc2scc(-c3cccc([N+](=O)[O-])c3)[n+]21
active: [1]; [8] 99% | [1]; at 50.0 µM 89.5% | [2]; [8] 100% | [2]; at 50.0 µM 90.4% | [3]; [7] 84% | [3]; [8] 99% | [3]; at 50.0 µM 91.9% | [4]; [8] 98% | [4]; at 50.0 µM 90.5% | [5]; [7] 98% | [5]; [8] 99% | [5]; at 50.0 µM 89.8% | [6]; [8] 100% | [6]; at 50.0 µM 91.8%
inactive: [1]; [7] 26% | [2]; [7] 36% | [4]; [7] 44% | [6]; [7] 35%

OC(c1nc2ccccc2[nH]1)C(O)C(O)C(O)c1nc2ccccc2[nH]1 (stereo not given)
inactive: [1]; [7] -2% | [1]; [8] -28% | [1]; at 50.0 µM -8.95% and 19.2% | [2]; [7] -25% | [2]; [8] -18% | [2]; at 50.0 µM -15.1% and 2.95% | [3]; [7] -20% | [3]; [8] 1% | [3]; at 50.0 µM -18.4% and 17.9% | [4]; [7] 0% | [4]; [8] -3% | [4]; at 50.0 µM 2.25% and -6.8% | [5]; [7] -15% | [5]; [8] -28% | [5]; at 50.0 µM -38.5% and 44.8% | [6]; [7] -22% | [6]; [8] -49% | [6]; at 50.0 µM 2.85% and 22%

CN(CCN1C(=O)c2cccc3cccc(c23)C1=O)CCN1C(=O)c2cccc3cccc(c23)C1=O
inactive: [2]; [7] 20% | [3]; [7] 69% | [4]; [7] 15% | [5]; [7] -2% | [6]; [7] 47%
active: [1]; [7] 97% | [1]; [8] 96% | [1]; at 50.0 µM 98.5% | [2]; [8] 97% | [2]; at 50.0 µM 98.2% | [3]; [8] 97% | [3]; at 50.0 µM 97.2% | [4]; [8] 90% | [4]; at 50.0 µM 83.6% | [5]; [8] 95% | [5]; at 50.0 µM 96% | [6]; [8] 97% | [6]; at 50.0 µM 98.1%

O=S(O)CCCCSSCC(O)C(O)CSSCCCCS(=O)O (stereo not given)
active: [3]; at 50.0 µM 78.8% | [6]; at 50.0 µM 73%
inactive: [1]; [7] -7% | [1]; [8] 21% | [1]; at 50.0 µM 49.4% | [2]; [7] 12% | [2]; [8] 44% | [2]; at 50.0 µM 56.1% | [3]; [7] 6% | [3]; [8] 50% | [4]; [7] -10% | [4]; [8] 24% | [4]; at 50.0 µM 37% | [5]; [7] 3% | [5]; [8] 55% | [5]; at 50.0 µM 57.5% | [6]; [7] 3% | [6]; [8] 33%

CC(C)OP(=O)(OC(C)C)C(=Nc1ccccc1)NNc1ccc([N+](=O)[O-])cc1
inactive: [1]; [7] -22% | [1]; [8] -15% | [2]; [7] -21% | [2]; [8] 2% | [2]; at 50.0 µM 16.6% | [3]; [7] -13% | [3]; [8] 15% | [3]; at 50.0 µM 22.7% | [4]; [7] -33% | [4]; [8] -6% | [4]; at 50.0 µM -18.8% | [5]; [7] -17% | [5]; [8] -20% | [5]; at 50.0 µM 43.6% | [6]; [7] -8% | [6]; [8] 7% | [6]; at 50.0 µM 44%
active: [1]; at 50.0 µM 71.1%

O=[N+]([O-])c1ccc(Cl)c(C2CC(c3cccc4ccccc34)=Nc3ccccc3S2)c1 (stereo not given)
active: [2]; at 50.0 µM 83%
inactive: [1]; [7] 0% | [1]; [8] 0% | [1]; at 50.0 µM 31.1% | [2]; [7] 0% | [2]; [8] 2% | [3]; [7] 2% | [3]; [8] 12% | [3]; at 50.0 µM 30.6% | [4]; [7] -1% | [4]; [8] 0% | [4]; at 50.0 µM 43.2% | [5]; [7] 2% | [5]; [8] 7% | [5]; at 50.0 µM 35.2% | [6]; [7] -1% | [6]; [8] 6% | [6]; at 50.0 µM 58.3%

C=C1C(=O)OC2CC(C)C3C4OC4C(O)C3(C)C(O)C12 (stereo not given)
active: [5]; at 50.0 µM 71%
inactive: [1]; [7] 2% | [1]; [8] 0% | [1]; at 50.0 µM 69.9% | [2]; [7] 2% | [2]; [8] 4% | [2]; at 50.0 µM 39.1% | [3]; [7] 4% | [3]; [8] 8% | [3]; at 50.0 µM 65.7% | [4]; [7] -3% | [4]; [8] -6% | [4]; at 50.0 µM 50.4% | [5]; [7] 2% | [5]; [8] 6% | [6]; [7] 0% | [6]; [8] -2% | [6]; at 50.0 µM 63.6%

Oc1ccccc1C=Nc1ccccc1O
active: [5]; [7] 79%
54.4% (inactive) and 72.1% (active): [5]; at 50.0 µM
inactive: [1]; [7] 22% | [1]; [8] 32% | [1]; at 50.0 µM 59.2% and 56.2% | [2]; [7] 8% | [2]; [8] 22% | [2]; at 50.0 µM 36.7% and 41.9% | [3]; [7] 7% | [3]; [8] 16% | [3]; at 50.0 µM 35.5% and 42.1% | [4]; [7] -5% | [4]; [8] 5% | [4]; at 50.0 µM 17.2% and 32.1% | [5]; [8] 65% | [6]; [7] 38% | [6]; [8] 47% | [6]; at 50.0 µM 49.8% and 29.6%

Cc1c2ccccc2c(C=O)c2ccccc12
active: [1]; [8] 96% | [1]; at 50.0 µM 86.2% | [2]; [8] 99% | [2]; at 50.0 µM 89% | [3]; at 50.0 µM 91.2% | [4]; at 50.0 µM 88.2% | [5]; at 50.0 µM 88.5% | [6]; [8] 99% | [6]; at 50.0 µM 87.4%
inactive: [1]; [7] 40% | [2]; [7] 44% | [3]; [7] -13% | [3]; [8] 57% | [4]; [7] 50% | [4]; [8] 59% | [5]; [7] 2% | [5]; [8] 67% | [6]; [7] 40%

O=C1OC(c2ccc(O)cc2)(c2ccc(O)cc2)c2cccc3cccc1c23
active: [1]; [8] 99% | [1]; at 50.0 µM 99% | [2]; [8] 99% | [2]; at 50.0 µM 99.2% | [3]; [8] 99% | [3]; at 50.0 µM 99% | [4]; [8] 99% | [4]; at 50.0 µM 98.9% | [5]; [8] 99% | [5]; at 50.0 µM 99% | [6]; [8] 99% | [6]; at 50.0 µM 98.3%
inactive: [1]; [7] 25% | [2]; [7] 11% | [3]; [7] 17% | [4]; [7] 14% | [5]; [7] 11% | [6]; [7] 23%

CC(=O)NC1CCC(C2CCCCC2)CC1C1CCCCC1 (stereo not given)
active: [1]; [8] 85% | [1]; at 50.0 µM 93.6% | [2]; [8] 87% | [2]; at 50.0 µM 95.7% | [3]; [8] 93% | [3]; at 50.0 µM 90.7% | [4]; [8] 82% | [4]; at 50.0 µM 89.7% | [5]; [8] 86% | [5]; at 50.0 µM 95% | [6]; [8] 86% | [6]; at 50.0 µM 92%
inactive: [1]; [7] -2% | [2]; [7] -1% | [3]; [7] 4% | [4]; [7] 1% | [5]; [7] 3% | [6]; [7] -1%

CCCC(C)NCCOC(=O)C(c1ccccc1)C1CCCCC1 (stereo not given)
active: [1]; at 50.0 µM 85.6% | [3]; at 50.0 µM 85.5% | [6]; at 50.0 µM 73.2%
inactive: [1]; [7] -11% | [1]; [8] 49% | [2]; [7] 3% | [2]; [8] 36% | [2]; at 50.0 µM 14.2% | [3]; [7] -3% | [3]; [8] 60% | [4]; [7] -2% | [4]; [8] 36% | [4]; at 50.0 µM 34.3% | [5]; [7] 0% | [5]; [8] 49% | [5]; at 50.0 µM 57.5% | [6]; [7] 1% | [6]; [8] 61%

CCCCCCCCCCCCCC1=NCC(c2ccc3ccccc3c2)O1 (stereo not given)
inactive: [1]; [7] -4% | [1]; [8] -13% | [1]; at 50.0 µM -1.9% | [2]; [7] -4% | [2]; [8] -2% | [2]; at 50.0 µM 4.95% | [3]; [7] -4% | [3]; [8] -23% | [3]; at 50.0 µM -12.6% | [4]; [7] -6% | [4]; [8] -27% | [4]; at 50.0 µM 10.3% | [5]; [7] 1% | [5]; [8] -6% | [5]; at 50.0 µM -4.7% | [6]; [7] -2% | [6]; [8] -6% | [6]; at 50.0 µM -1.95%

CCCCCCCCOC(=O)c1cc(O)c(O)c(O)c1
active: [1]; at 50.0 µM 89.2% | [2]; at 50.0 µM 91.7% | [3]; [8] 98% | [3]; at 50.0 µM 93% | [4]; [8] 98% | [4]; at 50.0 µM 90% | [5]; [7] 70% | [5]; [8] 97% | [5]; at 50.0 µM 89.8% | [6]; at 50.0 µM 89.2%
inactive: [1]; [7] 49% | [1]; [8] 64% | [2]; [7] 46% | [2]; [8] 68% | [3]; [7] 59% | [4]; [7] 48% | [6]; [7] 44% | [6]; [8] 59%
